Records with an inconclusive call do not appear. Activity calls are given as the source filed them. The calls were made as follows: active = hit-call score of the fitted dose curve at least 0.9, where 1 is the maximum; inconclusive = response in the unintended direction; inactive = score below 0.9.

human Protein Kinase C, zeta (PKCz), PRKCZ (gene 5590), sequence (Q05513 whole entry, looked up): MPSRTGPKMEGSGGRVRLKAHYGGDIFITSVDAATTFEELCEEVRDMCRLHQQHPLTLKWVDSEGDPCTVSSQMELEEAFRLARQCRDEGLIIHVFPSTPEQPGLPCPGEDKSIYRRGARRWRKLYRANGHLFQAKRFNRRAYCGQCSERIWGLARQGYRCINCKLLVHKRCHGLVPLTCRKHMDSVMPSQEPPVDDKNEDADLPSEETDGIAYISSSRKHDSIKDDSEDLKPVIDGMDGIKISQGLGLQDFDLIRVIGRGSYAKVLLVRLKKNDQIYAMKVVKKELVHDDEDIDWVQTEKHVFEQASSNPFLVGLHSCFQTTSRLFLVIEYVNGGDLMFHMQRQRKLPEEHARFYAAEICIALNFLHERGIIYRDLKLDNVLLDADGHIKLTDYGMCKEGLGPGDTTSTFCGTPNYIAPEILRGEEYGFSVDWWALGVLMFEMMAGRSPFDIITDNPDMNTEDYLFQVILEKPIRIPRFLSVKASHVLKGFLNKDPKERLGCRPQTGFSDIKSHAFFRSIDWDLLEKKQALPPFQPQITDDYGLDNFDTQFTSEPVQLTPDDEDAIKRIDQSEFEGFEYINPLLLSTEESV

For the assay, the target named is human Protein Kinase C, zeta (PKCz), PRKCZ (gene 5590) (UniProt Q05513). Description: NVS_ENZ_hPKCz: NovaScreen (NVS) Enzymatic Assay for human Protein Kinase C, zeta (PKCz). How it is done:
NVS_ENZ_hPKCz is a biochemical, single-readout assay that uses extracted gene-proteins in a cell-free assay. Measurements were taken 1 hour after chemical dosing in a 384-well plate.NVS_ENZ_hPKCz is one of one assay component(s) measured or calculated from the NVS_ENZ_hPKCz assay. It is designed to make measurements of enzyme activity, a form of enzyme reporter, as detected with fluorescence intensity signals by Fluorescence and electrophoretic mobility shift technology.Data from the assay component NVS_ENZ_hPKCz was analyzed into 1 assay endpoint. This assay endpoint, NVS_ENZ_hPKCz, was analyzed in the positive analysis fitting direction relative to DMSO as the negative control and baseline of activity. Using a type of enzyme reporter, loss-of-signal activity can be used to understand changes in the enzymatic activity as they relate to the gene PRKCZ. Furthermore, this assay endpoint can be referred to as a primary readout, because this assay has produced multiple assay endpoints where this one serves a enzymatic activity function. To generalize the intended target to other relatable targets, this assay endpoint is annotated to the kinase intended target family, where the subfamily is serine/threonine kinase.
Binding assays used specific radioligands (tritiated, iodinated) with non-radioactive competitive displacement ligands in agonist or antagonist protocols (as indicated) and various reference compounds and inhibitors to titrate specific binding to receptors and transporters. Most enzyme assays (CYPs, kinases, phosphatases, proteases, HDACs) used recombinant protein and specific substrates (fluorescence mostly, some colorimetric and radioactive) and inhibitors, followed by a biochemical separation of substrate and product. All assays for the biochemical HTS were initially run in duplicate at a single concentration (10 uM for CYP450 assays and 25 uM for all others). Assay-chemical combinations meeting a pre-defined threshold (e.g., 30% inhibition and other criteria defined below) were then run in singleton concentration-response format with maximum concentration of 20 uM for CYPs and 50 uM for all others. Each assay was run with positive and negative controls, and concurrent controls on every plate. The follow-up (secondary) screen tested active chemical-pairs in concentration series, as well as a few additional assays not tested in the primary screen, some selected negative inactives, and several cases re-run in the concentration series for confirmatory purposes.
`COCC(C)N(C(=O)CCl)c1c(C)csc1C` (stereo not given): the outcome was inactive.

Regarding `COC(=O)c1ccccc1S(=O)(=O)NC(=O)N(C)c1nc(C)nc(OC)n1`, the call was inactive.

For the compound `CCCCC(CC)COC(=O)c1ccccc1C(=O)OCC(CC)CCCC` (stereo not given), the call was inactive.

For `CCOP(=S)(OCC)Oc1ccc2c(C)c(Cl)c(=O)oc2c1`, the call was inactive.

Regarding `S=C1NCCN1`, the compound was classed as inactive.

The values above are taken from PubChem BioAssay AID2283193 (EPA ToxCast).
